Measurements taken from PubChem BioAssay (NCI).
This is part of a sample that, as a whole, favours compounds with a hit. Of some 83,000 tested, about 20% had one in any assay.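 Assay: single dose, 48 h. Readout: percent growth (0 = no net growth; negative = cell death). Active: <10.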 A number with no mark means an inactive call. The source made the active and inactive calls.

How the values were obtained:
Assay in all cases: NCI-60 one-dose screen, 48 h (100 = growth as untreated, 0 = no growth, -100 = all killed)
Conditions in all cases: 10 µM
HCT-15 colon = test system: HCT-15 colon
HT29 colon = test system: HT29 colon
SNB-75 CNS = test system: SNB-75 CNS
SNB-19 CNS = test system: SNB-19 CNS
U251 CNS = test system: U251 CNS
PC-3 prostate = test system: PC-3 prostate
SK-MEL-5 melanoma = test system: SK-MEL-5 melanoma
UACC-62 melanoma = test system: UACC-62 melanoma
LOX IMVI melanoma = test system: LOX IMVI melanoma
SK-MEL-28 melanoma = test system: SK-MEL-28 melanoma

Structure (SMILES) | growth (HCT-15 colon) | growth (HT29 colon) | growth (SNB-75 CNS) | growth (SNB-19 CNS) | growth (U251 CNS) | growth (PC-3 prostate) | growth (SK-MEL-5 melanoma) | growth (UACC-62 melanoma) | growth (LOX IMVI melanoma) | growth (SK-MEL-28 melanoma)
O=C(CCc1nnc2sc(-c3cc(O)c(O)c(O)c3)nn12)c1nc2ccccc2[nH]1 | 88.8% | 93.5% | 93.6% | 113% | 94.4% | 86.3% | 84.1% | 104% | 98.3% | 110%
OC(CNc1ccnc2cc(Cl)ccc12)CNC1CCCCC1 (centres undefined) | 75.6% | 31.3% | 87.4% | 100% | 63.1% | 69.4% | 15.3% | 61.4% |  | 23.3%
Cc1ccc(-n2nnnc2N)c(C)c1 | 106% | 123% | 101% | 113% | 99.5% | 105% | 115% | 96.4% |  | 112%
Nc1ncnc2c1ncn2C1(CO)OCC(O)C(O)C1O (centres undefined) | 105% | 88.8% | 90.6% | 103% | 101% | 103% | 103% | 105% | 94.4% | 105%
O=C(CN(C1CCCCC1)C1CCCCC1)Nc1ccc(S(=O)(=O)c2ccc(NC(=O)CN(C3CCCCC3)C3CCCCC3)cc2)cc1 | -33.7% (active) | -84.2% (active) | 55.8% | 11.1% | -75.9% (active) | -80% (active) | -76.5% (active) | -20.9% (active) |  | 12.2%
COc1ccc2nc3cc(Cl)ccc3c(N)c2c1 | -65% (active) | -67.3% (active) | -99.3% (active) | 4.71% (active) | -74.3% (active) | -73% (active) | -95.6% (active) | -96.4% (active) |  | -98.4% (active)
CC(C)(C)OC(=O)N1CCc2c(sc3ncnc(N/N=C/c4ccccc4Br)c23)C1 | 25.5% | 77.2% | 74.5% | 93.1% | 74.9% | 48.1% | 66.6% | 60.1% | 55.5% | 81.9%
C(=N\Nc1ncnc2sc3c(c12)CCNC3)/c1cccc2ccccc12 | 18.9% | 16.8% | 62.5% | 79.1% | 83% | 76.9% | 97.1% | 101% | 50.4% | 103%
CCCCc1oc2ccccc2c1C(=O)c1cc(I)c(OCCN(CC)CC)c(I)c1 | -50.5% (active) | -61.2% (active) | 12.5% | -60.6% (active) | -86.3% (active) | -8.07% (active) | -100% (active) | -86.8% (active) | -88.7% (active) | -87.8% (active)
Cc1ccc(NCCN(C)CC(C)O)c2c(=O)c3ccc(Cl)cc3sc12 (centres undefined) | 21.2% | -27% (active) | 76.3% | 55% | 8.57% (active) | 48.2% | 46.9% | -68.7% (active) |  | -53.5% (active)
COc1ccc(/C=C2\CCCC3C2=Nc2ccccc2NC3c2ccc(OC)cc2)cc1 (centres undefined) | 93.9% | 74.8% | 101% | 92% | 80.9% | 86.9% | 88.5% | 68% | 57.4% | 98.3%
O=C(COc1cccc(/C=C2\CSc3ccccc3C2=O)c1)c1ccc(Cl)cc1 | -49.7% (active) | -86.3% (active) | 94.6% | 60.8% | -97.9% (active) | -39.6% (active) | -94.4% (active) | -73.9% (active) |  | -81.7% (active)
CN(C)CCOc1cccc(NC2=C(Cl)C(=O)C(Nc3cccc(OCCN(C)C)c3)=C(Cl)C2=O)c1 | -78.6% (active) | -80% (active) | 84% | 6.1% (active) | -93.2% (active) | 5.48% (active) | -95.2% (active) | -82.2% (active) | -81.5% (active) | -63.9% (active)
